A selection: hits, their analogues and other compounds. The true share with any hit is near 2.4%.
Cruzain noTriton: qHTS Assay for Promiscuous and Specific Inhibitors of Cruzain (without detergent); Cruzipain (Trypanosoma cruzi), P25779; purified cruzain, Z-FR-AMC fluorescence, no detergent; Potency, µM, for inactives: max response, negative = inhibition, hits mostly inhibitors; 2.3% of 200,000 active; AID 1476, 2009;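 note: plate controls were enzyme without inhibitor for no effect and buffer without enzyme for full effect; nearly all actives have a fitted effect of over 40% in size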
Target sequence (P25779 123-467 limits assumed): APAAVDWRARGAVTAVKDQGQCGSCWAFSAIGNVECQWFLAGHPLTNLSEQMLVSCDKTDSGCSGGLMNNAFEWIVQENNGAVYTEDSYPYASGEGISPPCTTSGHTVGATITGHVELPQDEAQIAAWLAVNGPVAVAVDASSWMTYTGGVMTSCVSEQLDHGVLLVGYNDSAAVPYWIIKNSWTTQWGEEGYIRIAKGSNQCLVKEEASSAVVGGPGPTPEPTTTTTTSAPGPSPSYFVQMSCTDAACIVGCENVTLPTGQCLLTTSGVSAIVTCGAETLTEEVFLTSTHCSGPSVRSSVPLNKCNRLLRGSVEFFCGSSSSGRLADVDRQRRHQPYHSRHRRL
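Purified cruzain at 1.5 nM, pre-incubated 15 min with compound at room temperature in 100 mM sodium acetate pH 5.5, 5 mM DTT, 0.00005% Triton X-100. Reaction started with 2 uM Z-FR-AMC; AMC fluorescence increase over 60 s gives rate.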
Cruzain Triton: qHTS Assay for Promiscuous and Specific Inhibitors of Cruzain (with detergent); Cruzipain (Trypanosoma cruzi), P25779; purified cruzain, Z-FR-AMC fluorescence, 0.01% Triton; Potency, µM, for inactives: max response, negative = inhibition, hits mostly inhibitors; 0.43% of 200,000 active;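 note: plate controls were neutral wells for no effect and buffer without enzyme for full effect; nearly all actives have a fitted effect of over 40% in size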
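Purified cruzain (1.5 nM final) was preincubated with compounds for 15 min at room temperature in 100 mM sodium acetate pH 5.5, 5 mM DTT, 0.01% Triton X-100. Reaction started with 2 uM Z-FR-AMC; AMC fluorescence change over 60 s gave activity.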
Active calls of the source: *; ? = inconclusive. Calls come from the whole dose curve; as a rule, active = well fitted curve in the direction sought with a large enough effect; inconclusive = small, poorly fitted or top-dose-only effect, or another doubt; inactive = no such curve, though single readings can be large; an effect the other way counts as inactive or inconclusive. Potency is the fitted concentration of half-maximal effect.

SMILES	Cruzain noTriton	Cruzain Triton
COc1ccc(-c2cn(-c3ccc(C)cc3)c(S(=O)(=O)CC(=O)Nc3ccc(F)cc3)n2)cc1	15.8µM*	-10.9%
COc1cc2cc(C(N)=O)c(N)nc2cc1OC	15.8µM*	28.2µM*
O=C(N/N=C/c1c(O)n(CCC2=CCCCC2)c(=O)[nH]c1=O)c1ccccc1	25.1µM*	3.5%
Cc1nn(-c2ccccc2)c(Cl)c1/C=N/Nc1ccc(S(=O)(=O)Nc2ccccc2C(=O)O)cc1[N+](=O)[O-]	?	14.1µM*
O=C(NCCc1ccccc1)c1cc(-c2ccccc2)nc2n[nH]c(-c3ccccc3)c12	?	-4.9%
O=C(CN1C(=O)NC2(CCc3ccccc3C2)C1=O)Nc1ccc(Cl)cc1F (stereo not given)	-7.3%	-1.6%
CC/C(=C(/c1ccccc1)c1ccc(OCCN(C)C)cc1)c1ccccc1	4.8%	-0.3%
CCOC(=O)c1ccc(-c2ccc(C3Nc4ccccc4C(=O)N3O)o2)cc1 (stereo not given)	?	-15.0%
Cc1cccc(CSc2ccc3nnc(-c4cccs4)n3n2)c1	31.6µM*	-4.0%
COCCn1c(=NC(=O)c2sc3ccccc3c2Cl)sc2cc(S(N)(=O)=O)ccc21	5.8%	-14.6%
O=C(CSc1ccc2ccccc2c1Br)Nc1cccc(S(=O)(=O)NC2=NCCCCC2)c1	20µM*	-5.0%
CC(C)c1ccc(NC(=O)c2ccc(F)c(S(=O)(=O)N3CCCC3)c2)cc1	4.2%	0.7%
O=C(NCCc1ccccc1)c1cc(-c2ccc(Cl)c(Cl)c2)on1	0.4%	-1.8%
CCNc1nc(NOC)nc(OCC#N)n1	-3.2%	-0.6%
Nc1ccccc1O.O.O=C(O)[C@H]1[O][Sb][O][C@H]1C(=O)O	-2.5%	0.8%
Cc1ccc(CNC(=O)c2ccccc2NC(=O)c2nsc3ccccc23)cc1	-12.3%	4.0%
COC(=O)c1ccc(OCC2c3cc(OC)c(OC)cc3CCN2C(=O)Cc2ccc(OC)c(OC)c2)cc1 (stereo not given)	?	0.4%
COc1cc(/C=N/NC(=S)Nc2cccc(C(=O)O)c2)cc(OC)c1OC	-5.1%	-11.5%
CCn1c2ccccc2c2cc(NC(=O)c3cc(OC)cc(OC)c3)ccc21	?	-6.2%
O=C(Nc1nc(-c2ccccc2)cs1)C1CCCN(S(=O)(=O)c2ccccc2)C1 (stereo not given)	20µM*	4.7%
CCOC(=O)C1=C(CN2CCN(c3cc(C)ccc3C)CC2)NC(=O)NC1c1ccc(Cl)cc1 (stereo not given)	0.0%	-8.7%
Cc1nn(-c2ccccc2)c(Cl)c1/C=C1\SC(=S)N(C)C1=O	-16.5%	-4.5%
Cc1ccc(-n2ncc3c(Nc4ccc(Oc5ccccc5)cc4)ncnc32)c(C)c1	-18.4%	-1.5%
O=C(Nc1nc2ccc(Cl)cc2s1)c1ccc(N2CCCCC2)c([N+](=O)[O-])c1	5.01µM*	-3.3%
CCCCCCCCCCCCCCC/C=C/[C@@H](O)[C@H](NC(=O)CCCCCCCCCCCCC)OC (tested in a mixture with another compound)	1.8%	2.6%
SMILES	Cruzain noTriton	Cruzain Triton
CCOc1ccc(NC(=O)c2oc3ccccc3c2NC(=O)Cc2cccc(C)c2)cc1	-1.4%	-2.4%
COc1ccc(-n2c(=O)c3ccccc3n(Cc3cccc(C)c3)c2=O)cc1	4.6%	-0.5%
N/C(=N\OC(=O)c1ccc2ccccc2c1)c1ccc(Br)cc1	10µM*	-1.6%
COc1cccc(CCc2ccccc2OCC[C@@H]2C[C@@H](O)CN2C)c1	-0.8%	-3.3%
O=C(/C=C/c1ccco1)NC(=S)Nc1nc(-c2ccc(Cl)cc2)cs1	5.01µM*	-2.2%
Cc1noc(C)c1CSc1nc2sc(C)c(C)c2c(=O)n1-c1ccccc1	-13.3%	-1.0%
CCCCC(CC)C/C=C1\CC(C(=O)OCC)Oc2ccccc21 (stereo not given) (tested in a mixture with another compound)	-3.7%	-1.2%
CC(C)(C)c1ccc(-c2cc(C(=O)NNC(=O)Nc3ccccc3)c3ccccc3n2)cc1	?	-3.1%
O=C(/C=C/c1ccco1)NC(=S)Nc1cccc([N+](=O)[O-])c1	31.6µM*	-16.5%
COc1ccccc1-c1ccc2ncnc(N(C)C)c2c1	0.2%	-7.7%
CCOC(=O)c1ccc(N2C(=O)c3n[nH]c(-c4cccs4)c3C2c2ccc(Cl)cc2Cl)cc1 (stereo not given)	20µM*	-1.2%
CCOC(=O)c1ccc(N2Cc3ccccc3C2=N)cc1	-20.5%	0.6%
Cc1ccc(C)c(CN2C(=O)c3ccccc3S(=O)(=O)c3ccc(C(=O)N4CCN(C)CC4)cc32)c1	0.5%	1.3%
COC(=O)c1ccccc1NC(=O)c1ccc(COc2ccccc2)o1	-16.9%	-12.3%
CC(=O)Nc1ccc(OC(=O)c2cc3cc(Br)ccc3oc2=O)cc1	0.4%	-0.1%
CC(C)c1ccc(Nc2sc(C(=O)c3ccccc3)c(N)c2S(=O)(=O)c2ccccc2)cc1	3.98µM*	-0.2%
COc1ccccc1CNC(=O)C1CCCN(S(=O)(=O)c2ccc3c(c2)CCCN3C(C)=O)C1 (stereo not given)	24.3%	-1.9%
COc1ccc(-c2cn(-c3ccc(C)cc3)c(S(=O)(=O)CC(=O)Nc3ccccc3)n2)cc1	20µM*	-14.5%
Cc1ccc(NC(=O)COC(=O)/C=C/c2cccs2)cc1	-7.7%	0.1%
CS(=O)(=O)N1CCN(c2ccccc2NC(=O)c2ccc(-c3ccc(Cl)cc3Cl)o2)CC1	3.16µM*	-1.7%
CCOC(=O)C1=C(CN(C)Cc2ccccc2)NC(=O)NC1c1ccc(OC(C)C)cc1 (stereo not given)	-4.3%	-3.0%
COC(=O)CN(C#N)c1nc(SC)nc(N(C)C)n1	12.6µM*	15.8µM*
CCc1ccc(NC(=O)CCn2nc(-c3ccccc3OC)c3c(C)cc(C)nc32)cc1	?	-10.7%
O=C(Nc1ccc2c(c1)OCO2)c1ccc(N2CCCC2)c([N+](=O)[O-])c1	25.1µM*	-10.1%
COc1ccccc1C(=O)ON=C1c2ccccc2-c2ccccc21	?	-7.4%
SMILES	Cruzain noTriton	Cruzain Triton
Cn1c(=O)n(C)c2cc(CNCc3ccccc3Cl)ccc21	-6.2%	-0.1%
COc1ccc(NC(=O)c2ccc3c(c2)CCN3S(=O)(=O)c2ccc(C)cc2)cc1Cl	7.94µM*	1.1%
CC(C)(C)C1CCc2c(sc(NC(=O)c3cccs3)c2C(N)=O)C1 (stereo not given)	12.6µM*	2.6%
CCc1ccc2nc3sc(C(=O)N4CCc5ccccc54)c(N)c3cc2c1	25.1µM*	-3.0%
Cc1ccsc1/C=C1/SC(N2CCOCC2)=NC1=O	-0.5%	-6.4%
O=C(Cc1ccc(Br)cc1)NC1CCCCC1	4.2%	-5.6%
c1ccc(N2CCN(c3nc4cc5c(cc4s3)OCO5)CC2)cc1	12.6µM*	-5.0%
COc1ccccc1/C=C/C1=NC(=C\C=C/c2ccccc2)/C(=O)O1	25.1µM*	-15.3%
O=[N+]([O-])c1ccc(S(=O)(=O)N2CCn3cccc3C2c2ccccc2F)cc1 (stereo not given)	?	-8.0%
CC(C)C[C@@H](N)C(=O)Nc1ccc2ccccc2c1	-4.6%	3.4%
COC(=O)CN(C#N)c1nc(C)cc(C)n1	-1.8%	-2.4%
CCN1CCc2nc(NC(=O)C(c3ccccc3)c3ccccc3)sc2C1	-7.4%	-0.1%
O=C(CSc1nnc(-c2ccc(F)cc2)c2ccccc12)Nc1c(F)cccc1F	15.8µM*	-6.9%
O=C(N/N=C\c1ccc(CN(Cc2ccc(Cl)cc2)S(=O)(=O)c2ccccc2)o1)C(=O)Nc1ccc(F)cc1	7.94µM*	1.6%
Cc1cc([N+](=O)[O-])ccc1NC(=O)CSc1nccn1C	-3.1%	-2.2%

From PubChem BioAssay
